Source: PubChem
Tcruzi prolif – T. cruzi proliferation inhibition. actives 5.9% (n = 77,000). inhibition, % at 8.34 µM. T. cruzi beta-gal in NIH3T3, GalScreen luminescence, 90 h. AID 624255;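 active = mean inhibition above about 93%, with at least 55% of replicates each passing it, limit read from the data, passing the limit was not always enough; inconclusive = only one of those two conditions holds; inactive = neither condition holds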
Pf Dd2 growth – P. falciparum Dd2 growth inhibition; SYBR Green, 72 h; active compounds read low; activity change, % at 10 µM; actives 2.3% (n = 94,000); AID 1159554; in the data active = activity change below about -80%; inconclusive = no clear call, values can overlap the other calls
C diff growth – inhibitors of Clostridium difficile growth; Clostridium difficile clinical isolate growth, OD600, 24 h; active compounds read low; growth activity, negative = inhibition, % at 16 µg/mL (by protocol); actives 0.25% (n = 86,000);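 active = mean growth activity at or below -80% and every replicate also at or below -80%; inconclusive = mean at or below -80% but some replicate above -80%; inactive = mean growth activity above -80%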;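 note: 0% = DMSO wells and -100% = levofloxacin 16 µg/mL wells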
Numbers without * were called inactive; ! = a repeat was not active. In the library only some 6.7% were active in any assay of this set; here they are far more common.

`C[C@H](CO)N1C[C@H](C)[C@@H](CN(C)S(=O)(=O)c2cccc(C#N)c2)OCc2ccccc2-c2c(n(C)c3ccccc23)C1=O` gave Tcruzi prolif 63, Pf Dd2 growth 5 and C diff growth 0.
C[C@H](O)C#Cc1ccc2c(c1)O[C@H](CN(C)C(=O)Nc1ccccc1)[C@@H](C)CN([C@@H](C)CO)S2(=O)=O was read as Tcruzi prolif 70, Pf Dd2 growth -35 and C diff growth 0.
For C[C@@H](NC(=O)C[C@H]1C[C@@H]2c3cc(NC(=O)Nc4ccccc4F)ccc3O[C@@H]2[C@@H](CO)O1)c1ccccc1 the results were Pf Dd2 growth -41 and C diff growth 2.
COc1cc(CN2[C@@H]3CNC[C@H]2C3c2ccc(/C=C/c3ccccc3)cc2)cc(OC)c1 (stereo partly specified) was read as Pf Dd2 growth -33 and C diff growth -93*!.
Screening C[C@@H]1CCCCO[C@H](CN(C)C(=O)Nc2ccc(C(F)(F)F)cc2)[C@H](C)CN([C@@H](C)CO)C(=O)c2cc(NC(=O)CCC(F)(F)F)ccc2O1 returned Tcruzi prolif 101, Pf Dd2 growth -67 and C diff growth 4.
Cc1ccc(S(=O)(=O)N2CC[C@@H]3[C@H](CO)Nc4ccc(C#Cc5cccc(F)c5)cc4[C@@H]32)cc1 was read as Tcruzi prolif 71, Pf Dd2 growth -3 and C diff growth -1.
For CCCNC(=O)N1CCC2(CC1)CN(S(C)(=O)=O)[C@H](CO)c1c2c2ccc(OC)cc2n1C the results were Pf Dd2 growth -83* and C diff growth 3.
C[C@@H]1CN([C@H](C)CO)S(=O)(=O)c2ccc(C#Cc3ccccc3)cc2O[C@@H]1CN(C)C(=O)C1CC1 was read as Tcruzi prolif 48, Pf Dd2 growth -82* and C diff growth 4.
Screening COc1ccc2c3c([nH]c2c1)[C@H](CO)N(C(=O)Nc1cccc(F)c1)CC31CCN(S(=O)(=O)c2cccc(C)c2)CC1 returned Pf Dd2 growth -82* and C diff growth -11.
`CC(=O)N1[C@H](CNC(=O)CN2CCOCC2)[C@@H](c2ccccc2)[C@@H]1CO` gave Tcruzi prolif 46, Pf Dd2 growth -44 and C diff growth 4.
For C[C@H]1CN([C@@H](C)CO)C(=O)c2cc(C#Cc3cccc(F)c3)cnc2O[C@H]1CN(C)C(=O)c1ccccc1F the results were Tcruzi prolif 80, Pf Dd2 growth -82* and C diff growth 9.
For C[C@@H]1CCCCO[C@H](CN(C)S(=O)(=O)c2ccccc2)[C@H](C)CN([C@@H](C)CO)C(=O)c2cc(NS(=O)(=O)c3ccc(F)cc3)ccc2O1 the results were Tcruzi prolif 20, Pf Dd2 growth -32 and C diff growth -11.
Screening O=C(Cc1ccccn1)N1CC2(C1)[C@H](c1ccccc1)[C@@H](CO)N2C(=O)c1ccncc1 returned Pf Dd2 growth -29 and C diff growth -1.
Screening CCCNC(=O)Nc1ccc2c(c1)C(=O)N(C)C[C@H](OC)[C@H](C)CN(Cc1ccccc1)[C@H](C)CO2 returned Tcruzi prolif -8.
`COc1ccc(S(=O)(=O)N(C)C[C@H]2OCCCC[C@H](C)Oc3ccc(NS(=O)(=O)c4ccc(Cl)cc4)cc3C(=O)N([C@H](C)CO)C[C@@H]2C)cc1` gave Pf Dd2 growth -87* and C diff growth 2.
Screening COc1ccc(C#Cc2cccc(-c3nc(C(=O)N[C@@H]4CCN(Cc5ccccc5)C4)cc4c3[C@@H](CCO)N(S(=O)C(C)(C)C)C4)c2)cc1OC (stereo partly specified) returned Pf Dd2 growth -88* and C diff growth -2.
O=S(=O)(NC[C@@H]1CC[C@@H]2[C@@H](CN2CC(c2ccccc2)c2ccccc2)O1)c1ccccc1F was read as Pf Dd2 growth -5.
For CN(C)CC(=O)N1CCCCN2[C@H](CO)[C@H](c3ccc(-c4cccnc4)cc3)[C@@H]2C1 the results were Tcruzi prolif 64, Pf Dd2 growth -16 and C diff growth 5.
CN(C)C(=O)c1cc2c(c(-c3cccc(-c4ccc(F)cc4)c3)n1)[C@H](CCO)N([S@@](=O)C(C)(C)C)C2 was read as Tcruzi prolif 29 and Pf Dd2 growth 30.
Screening COc1ccc(C#Cc2ccc([C@@H]3[C@H]4CN(C(=O)Nc5ccccc5F)CCCCN4[C@H]3CO)cc2)cc1 returned Tcruzi prolif 49, Pf Dd2 growth -64 and C diff growth -9.
Screening CN(C)C(=O)[C@H]1[C@H](CO)[C@H]2Cn3c(ccc(-c4cccnc4)c3=O)[C@H]2N1Cc1ccccc1F returned Tcruzi prolif 31, Pf Dd2 growth -2 and C diff growth 0.
For C[C@H]1CN([C@@H](C)CO)C(=O)c2cccc(NC(=O)CCCCCC(=O)Nc3ccccc3N)c2O[C@H]1CN(C)Cc1ccc(-c2ccccc2)cc1 the results were Pf Dd2 growth -85* and C diff growth -1.
Screening O=C(C[C@H]1C=C[C@@H](NC(=O)C2CCOCC2)[C@H](CO)O1)Nc1ccc(-c2ccccc2)cc1 returned Tcruzi prolif 41 and Pf Dd2 growth 31.
Screening C[C@H]1CCCCO[C@@H](CN(C)Cc2ccc(C(=O)O)cc2)[C@@H](C)CN([C@@H](C)CO)C(=O)c2cc(N(C)C)ccc2O1 returned Tcruzi prolif 5, Pf Dd2 growth 26 and C diff growth 2.
`O=C(C1CCCC1)N1C[C@H]2[C@@H](c3ccccc31)[C@@H](CO)N2C(=O)Cc1ccccn1` gave Tcruzi prolif 51, Pf Dd2 growth -14 and C diff growth 3.
COc1ccc2c3c(n(C)c2c1)[C@H](CO)NCC31CCN(Cc2cc(-c3ccccc3)on2)CC1 was read as Pf Dd2 growth -91* and C diff growth -7.
For COc1ccc(NC(=O)Nc2cccc3c2O[C@H](CN(C)Cc2ccc(C(=O)Nc4ccccc4N)cc2)[C@H](C)CN([C@H](C)CO)C3=O)cc1 the results were Tcruzi prolif 74, Pf Dd2 growth -93* and C diff growth 7.
For C[C@@H]1CN([C@H](C)CO)C(=O)c2cc(NC(=O)Nc3cccc4ccccc34)ccc2O[C@@H](C)CCCCO[C@@H]1CN(C)C(=O)C1CCCCC1 the results were Tcruzi prolif 105, Pf Dd2 growth -91* and C diff growth 0.
C[C@@H]1CN([C@@H](C)CO)C(=O)c2cccc(NS(=O)(=O)c3ccccc3)c2O[C@H]1CN(C)Cc1ccc(Oc2ccccc2)cc1 was read as Tcruzi prolif 78, Pf Dd2 growth -83* and C diff growth -4.
`O=C(C[C@@H]1CC[C@@H]2[C@H](COC[C@@H](O)CN2S(=O)(=O)c2ccc(F)cc2)O1)NCC1CC1` gave Tcruzi prolif 16, Pf Dd2 growth -2 and C diff growth -22.
`CCCN1[C@H](C(=O)OC)[C@@H](CO)[C@@H]2Cn3c(ccc(-c4cccnc4)c3=O)[C@@H]21` gave Pf Dd2 growth -4 and C diff growth -7.
`CO[C@H]1CN(C)C(=O)c2cc(NC(=O)Nc3cccc(Cl)c3)ccc2OC[C@@H](C)NC[C@H]1C` gave Tcruzi prolif 23 and Pf Dd2 growth -56.
For C[C@@H]1CN([C@H](C)CO)C(=O)c2cc(NC(=O)C3CCCCC3)ccc2O[C@@H](C)CCCCO[C@H]1CN(C)C(=O)Nc1ccc(C(F)(F)F)cc1 the results were Tcruzi prolif 86, Pf Dd2 growth -68 and C diff growth 5.
`C[C@H]1CN([C@@H](C)CO)C(=O)c2c(c3ccccc3n2C)-c2ccccc2CO[C@H]1CN(C)C(=O)Nc1ccccc1C(F)(F)F` gave Pf Dd2 growth -84* and C diff growth 0.
Screening COc1ccc2c3c([nH]c2c1)[C@H](CO)N(CC1CC1)CC31CCN(S(=O)(=O)c2cccc(F)c2)CC1 returned Pf Dd2 growth -90* and C diff growth 8.
